Results on 40 molecules are retold here after PubChem BioAssay (Tox21).

Inconclusive results are not listed. Where a call stands in place of a potency, no number is given. Calls of active or inactive are those of the source. Calls follow the shape of the dose curve; as a rule, active = well fitted inhibition curve with a large enough effect in the repeat runs; inconclusive = weak or mixed curves, or effect the other way; inactive = no such curve, though single readings can be large or run the other way.
Potency is read from the fitted curve at half-maximal effect.

Nuclear receptor subfamily 1 group I member 3 (Homo sapiens), sequence (Q14994 whole entry, looked up): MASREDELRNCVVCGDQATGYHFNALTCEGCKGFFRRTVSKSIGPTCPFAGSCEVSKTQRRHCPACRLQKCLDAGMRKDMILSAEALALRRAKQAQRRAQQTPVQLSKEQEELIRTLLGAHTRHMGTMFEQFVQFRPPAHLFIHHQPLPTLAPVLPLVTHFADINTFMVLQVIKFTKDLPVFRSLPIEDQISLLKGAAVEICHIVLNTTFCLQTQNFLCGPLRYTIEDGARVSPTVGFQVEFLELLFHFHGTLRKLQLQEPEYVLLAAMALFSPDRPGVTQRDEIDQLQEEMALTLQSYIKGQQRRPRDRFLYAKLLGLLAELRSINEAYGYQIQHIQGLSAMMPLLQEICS

The test addresses Nuclear receptor subfamily 1 group I member 3 (Homo sapiens) (UniProt Q14994). The test is described as follows: qHTS assay to identify small molecule antagonists of the constitutive androstane receptor (CAR) signaling pathway (AID 1224838).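 Also: HepG2 cells stably expressing hCAR with CYP2B6 luciferase reporter stimulated by CITCO; nearly all actives have a fitted effect of over 40% in size.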 The following applies: HepG2-CYP2B6-hCAR luciferase, CITCO-stimulated, 24 h; series mostly up to 92.4 µM. From the text:
U.S. Tox21 Program National Center for Advancing Translational Sciences [NCATS] NIH Chemical Genomics Center [NCGC] U.S. Environmental Protection Agency [EPA] National Institutes of Environmental Health Sciences [NIEHS] National Toxicology Program [NTP] U.S. Food and Drug Administration [FDA] Tox21 Assay Overview: The constitutive androstane receptor (CAR) is a nuclear receptor which regulates multiple drug metabolizing enzymes (DMEs) and transporters. Activating CAR will generally increase the transcription and subsequent translation of CYP2B6 and CYP3A4. These two DMEs represent about 50% of the drug metabolizing potential in the body. When CAR is deactivated, the metabolizing potential in the body will decrease, subsequently increasing the toxicity in the body or lowering the therapeutic potential of a pro-drug. Recently, there have also been studies performed indicating CARs role in energy metabolism and cancer therapy. Therefore, inhibiting CARs activity could have a potential effect on diabetes and cancer. Identifying environmental toxins and compounds which modulate CAR, through the use of the Tox21 10K compound collection, will be an important step in determining the toxicity and potential therapeutic effects these factors will have on the human body.
Tox21 Assay Protocol Summary: A double-stable (hCAR and CYP2B6-2.2kb) transfected cell line, derived from human hepatoma (HepG2) cells, was utilized for the duration of the quantitative high-throughput screens. The HepG2-CYP2B6-hCAR cells suspended in DMEM culture medium supplemented with 10% FBS, 5 ug/mL blasticidin, 0.5 mg/mL geneticin, 100 U/mL penicillin and 100 ug/mL streptomycin were dispensed at 2500 cells/4 uL/well in 1536-well white solid bottom plates using a Multidrop Combi. After the assay plates were incubated at 37 C/5% CO2 for 4 hrs, 23 nL of compounds at 15 concentrations (from 5-48 columns) or positive control (from 1 to 4 columns) were transferred to the assay plates using a Pintool station. One uL of CITCO, was added using a Flying Reagent Dispenser to generate a final concentration of 50 nM CITCO inside each well. After a 24 hr incubation period at 37 C/5% CO2, four uL of ONE-Glo reagent was added into the assay plates using a Flying Reagent Dispenser. After a 30 min incubation period at room temperature, the luminescence intensity in the assay plates was measured using a ViewLux plate reader.
On the technique in general: In qHTS, concentration-response curves come from the screen itself.
`CCCCCCCCCCCCI`: the Potency result was “inactive”. Take `C1=C\CC/C=C\CC/C=C\CC/1`: the Potency result is “inactive”. For the molecule `Nc1ccc2cc(S(=O)(=O)O)ccc2c1`, the Potency entry was “inactive”. Regarding `C#CC(O)C(CC)CCCC` (stereo not given), the Potency entry was “inactive”. Consider `CCCCCCCCCCC1CO1` (stereo not given), for which the Potency entry is “inactive”. `OC1OC[C@@H](O)[C@H](O)[C@H]1O` (stereo not given in full): the Potency entry is “inactive”. As for `NC1CCN(c2cccc(Cl)n2)CC1`, the Potency result is “inactive”. With `O=C(O)c1cccc(C(=O)O)n1`, the Potency result is “inactive”. With `C=C(C)C1CC=C(C)C(O)C1` (stereo not given) the entry was “inactive”. The same measure for `CC(C)(C)OC(=O)N1C[C@@H](F)C[C@H]1C(=O)O`: “inactive”. As for `CC/C=C\C#N`, the Potency result is “inactive”. With `COC(=O)C1=C(C)NC(C)=C(C(=O)OCC(C)=O)C1c1ccccc1[N+](=O)[O-]` (stereo not given), the Potency result was “inactive”. With `CCO[Si](C)(OCC)OCC`, the Potency entry is “inactive”.

Regarding `N#CCN(CC#N)CCN(CC#N)CC#N`, the Potency result was “inactive”. As to `c1ccc(SCCSc2ccccc2)cc1`, the Potency result was “inactive”. For `N#CC1(O)CCCCC1`, the Potency entry was “inactive”. The same measure for `O=C1C(CCS(=O)c2ccccc2)C(=O)N(c2ccccc2)N1c1ccccc1` (stereo not given): “inactive”; for `C=CC(=O)N1CCOCC1`: “inactive”.

On to `CC(C)c1ccc2oc3nc(N)c(C(=O)O)cc3c(=O)c2c1`, for which the Potency entry was “inactive”.

For the molecule `CC1=CC(C)C(C=O)C(C)C1` (stereo not given), the Potency entry was “inactive”. The same measure for `CC(=O)NC(Cc1ccccc1)C(=O)O` (stereo not given): “inactive”; for `COc1cccc(OC)c1`: “inactive”. With `C/C=C1\C(=O)C[C@H]2[C@@H]3CCC4=CC(=O)CC[C@]4(C)[C@H]3CC[C@]12C` the entry was “inactive”; with `Cc1nccn1CC1CCc2c(c3ccccc3n2C)C1=O` (stereo not given), “inactive”; with `NC(=O)c1ncn([C@@H]2O[C@H](CO)[C@@H](O)[C@H]2O)c1O`, “inactive”.

In the case of `C(=C(c1ccccc1)c1ccccc1)c1ccccc1`, the Potency result was “inactive”. The same measure for `O=c1[nH]c2ccccc2c(=O)n1CCCl`: “inactive”; for `CCCC(=O)O[C@]1(C(=O)CCl)[C@@H](C)C[C@H]2[C@@H]3CCC4=CC(=O)C=C[C@]4(C)[C@@]3(F)C(=O)C[C@@]21C`: “inactive”; for `C=CCOCC(O)CS(=O)(=O)O` (stereo not given): “inactive”.

On to `COC(=O)CCCC(=O)O`, for which the Potency result was “inactive”.

`CCCCOCC(C)OCC(C)O` (stereo not given): the Potency entry was “inactive”. Take `COc1ccc(COC=O)cc1`: the Potency entry is “inactive”.

With `CC(C)CCCC(C)CCCC(C)CCCCC(C)CCCC(C)CCCC(C)C` (stereo not given), the Potency entry was “inactive”. Consider `CCCCN(CCO)CCO`, for which the Potency result is “inactive”. The same measure for `CCCCCN(CCCCC)C(=O)C(CCC(=O)O)NC(=O)c1ccc(Cl)c(Cl)c1` (stereo not given): “inactive”; for `CCCCNc1ccccc1`: “inactive”.

Consider `CCC(C)OC(=O)N1CCCCC1CCO` (stereo not given), for which the Potency result is “inactive”. In the case of `CCn1c(=O)c2c(nc(/C=C/c3ccc(OC)c(OC)c3)n2C)n(CC)c1=O`, the Potency result is “inactive”.

For `Cc1c(C)n(CCN(C)C)c2ccc(C(=O)OCCN(C)C)cc12`, the Potency was 29.8 µM (active). Take `[O-][N+](=Nc1ccccc1)c1ccccc1`: the Potency result was “inactive”.
